Data on 22 molecules can be found in PubChem BioAssay.

A number with no mark means an inactive call. Calls of active or inactive are those of the source. Rule as the data show it, unless noted: active = inhibition above about 44%; inactive = the rest.

Steroidogenic factor 1 (Homo sapiens), sequence (Q13285 whole entry, looked up): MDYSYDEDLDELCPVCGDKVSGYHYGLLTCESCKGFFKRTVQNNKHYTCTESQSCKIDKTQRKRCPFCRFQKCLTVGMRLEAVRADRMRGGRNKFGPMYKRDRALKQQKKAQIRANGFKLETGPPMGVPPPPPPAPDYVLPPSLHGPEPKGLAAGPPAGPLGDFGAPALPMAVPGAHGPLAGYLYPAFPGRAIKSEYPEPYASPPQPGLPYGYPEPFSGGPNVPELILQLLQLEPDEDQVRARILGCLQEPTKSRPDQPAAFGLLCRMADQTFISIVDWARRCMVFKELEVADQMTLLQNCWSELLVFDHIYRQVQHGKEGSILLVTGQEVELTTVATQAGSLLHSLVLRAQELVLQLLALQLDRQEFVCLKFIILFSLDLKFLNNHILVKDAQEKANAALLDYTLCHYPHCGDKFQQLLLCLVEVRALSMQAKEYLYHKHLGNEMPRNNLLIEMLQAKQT

System in one assay: not listed separately
Briefly: StAR promoter reporter inhibitors, counter-screen for LRH-1 inverse agonist project, cell-based, luminescence, high throughput (AID 651611; in the data active = inhibition above about 28%). The settings on record: StAR promoter luciferase reporter counterscreen, at 3.6 µM, hits give high values.
Take `COc1ccc(/C=C/C(=O)O)cc1O`: the inhibition was 1.72%.

`Cc1cc(C)n2c(Nc3ccc4c(c3)OCCO4)c(-c3cc4ccccc4o3)nc2n1`: the inhibition is -27.7%.

On to `O=C(Nc1ccc(Br)cn1)C1CCN(S(=O)(=O)c2cccs2)CC1`, for which the inhibition was 13.5%.

`C#CCN(C[C@@H]1[C@@H](OC(=O)Nc2cccs2)[C@@H](OC(=O)Nc2cccs2)Cn2c(=O)ccc(=O)n21)S(=O)(=O)c1ccc(C)cc1`: the inhibition was 32% (active).

`CC(C)(C)C(=O)/C(=C\c1cccc([N+](=O)[O-])c1)n1cncn1`: the inhibition is 84.9% (active).

In the case of `CC1=C(CO)C(=O)OC([C@@H](C)C2CC[C@H]3C4C[C@H]5O[C@]56[C@@H](O)C=CC(=O)[C@]6(C)C4CC[C@]23C)C1` (some centres not stated), the inhibition is 67.7% (active).

As to `COc1ccc(-c2cc(-c3nc4ccccn4c3NCc3ccccc3)ccc2OC)cc1`, the inhibition is 95.2% (active).

As for `CCc1cc(-c2nnn(CCC3COCCO3)c2CC)ccc1-c1cn(Cc2ccc3ccccc3c2)nn1` (configuration not stated), the inhibition is 0.97%.

Take `CCN(CC)CCC(=O)N1C/C(=C/c2ccccc2)C(=O)/C(=C\c2ccccc2)C1`: the inhibition was 57.8% (active).

For `COc1ccc(-c2noc(CCCC(=O)NC3CCCC3)n2)cc1`, the inhibition is 15.1%.

Turning to `O=C(N/N=C/c1ccc([N+](=O)[O-])s1)c1cccnc1`, the inhibition is 13.9%.

On to `CC(C)(C)C(=O)/C(=C/c1cccc([N+](=O)[O-])c1)n1cncn1`, for which the inhibition was 87.2% (active).

The target of a further assay is Nuclear receptor subfamily 5 group A member 2 (Homo sapiens) (UniProt O00482). Briefly: NR5A2 activity suppression in reporter cells – cell-based, luminescence, confirmation (AID 651613; in the data active = inhibition above about 42%;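 also: HEK293T cells co-transfected with LRH-1 and StAR promoter luciferase reporter; 0% = vehicle wells and 100% = parental cells lacking receptor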). The settings on record: cell-based LRH-1 luciferase reporter, inverse agonism; at 3.6 µM; hits give high values.
Nuclear receptor subfamily 5 group A member 2 (Homo sapiens), sequence (O00482 whole entry, looked up): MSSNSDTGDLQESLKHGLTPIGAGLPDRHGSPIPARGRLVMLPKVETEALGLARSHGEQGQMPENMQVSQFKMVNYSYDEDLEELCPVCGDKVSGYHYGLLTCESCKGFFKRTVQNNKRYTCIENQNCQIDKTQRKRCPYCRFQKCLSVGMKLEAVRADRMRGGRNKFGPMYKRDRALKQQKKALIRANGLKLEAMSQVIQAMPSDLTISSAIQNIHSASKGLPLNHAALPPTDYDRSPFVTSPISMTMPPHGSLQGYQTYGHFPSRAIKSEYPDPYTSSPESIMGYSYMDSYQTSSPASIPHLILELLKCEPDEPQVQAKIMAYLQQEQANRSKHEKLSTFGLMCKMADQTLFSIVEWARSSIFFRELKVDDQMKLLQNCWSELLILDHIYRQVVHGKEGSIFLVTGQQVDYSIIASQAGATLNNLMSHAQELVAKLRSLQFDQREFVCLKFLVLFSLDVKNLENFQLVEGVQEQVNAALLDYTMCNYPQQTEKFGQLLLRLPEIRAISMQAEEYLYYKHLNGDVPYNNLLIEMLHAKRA
As to `CN(C)c1ccc2nc3ccc(=[N+](C)C)cc-3sc2c1`, the inhibition is 59.9% (active).

On to `COC(=O)c1ccc(OCC2c3cc(OC)c(OC)cc3CCN2C(=O)c2ccco2)cc1` (configuration not stated), for which the inhibition is 52.8% (active).

For `Cn1cc(C(=O)c2ccc(Cl)cc2)cc1-c1nc2ccccc2n1C`, the inhibition is 51.9% (active).

Consider `Cc1cc(C)n2c(Nc3ccc4c(c3)OCCO4)c(-c3cc4ccccc4o3)nc2n1`, for which the inhibition was -26.8%.

With `O=C(N/N=C/c1ccc([N+](=O)[O-])o1)c1ccc(O)cc1`, the inhibition is 78.3% (active).

For the molecule `O=C(Nc1ccc(Br)cn1)C1CCN(S(=O)(=O)c2cccs2)CC1`, the inhibition is 48.4% (active).

As for `CC(N)C(=O)NC(CO)C(O)C(N)C=O` (configuration not stated), the inhibition is 56.3% (active).

`C#CCN(C[C@@H]1[C@@H](OC(=O)Nc2cccs2)[C@@H](OC(=O)Nc2cccs2)Cn2c(=O)ccc(=O)n21)S(=O)(=O)c1ccc(C)cc1`: the inhibition is 54.4% (active).

Take `COc1ccc(-c2nc3c([nH]2)c(=O)n(C)c(=O)n3C)c(OC)c1`: the inhibition was 24.5%.

With `CC1=C(CO)C(=O)OC([C@@H](C)C2CC[C@H]3C4C[C@H]5O[C@]56[C@@H](O)C=CC(=O)[C@]6(C)C4CC[C@]23C)C1` (some centres not stated), the inhibition is 66.2% (active).

In the case of `COc1ccc(-c2cc(-c3nc4ccccn4c3NCc3ccccc3)ccc2OC)cc1`, the inhibition is 109% (active).

Consider `CCc1cc(-c2nnn(CCC3COCCO3)c2CC)ccc1-c1cn(Cc2ccc3ccccc3c2)nn1` (configuration not stated), for which the inhibition is 34.7%.

Consider `CC(=O)Nc1ccc(NC(=O)CSc2nnc(-c3ccco3)n2Cc2ccco2)cc1`, for which the inhibition is 58.2% (active).

`CCN(CC)CCC(=O)N1C/C(=C/c2ccccc2)C(=O)/C(=C\c2ccccc2)C1`: the inhibition was 84.4% (active).

As to `COc1ccc(-c2noc(CCCC(=O)NC3CCCC3)n2)cc1`, the inhibition is 59.7% (active).

With `CN(C)C(=O)c1cccc(COc2ccc(N3C(N)=NC(N)=NC3(C)C)cc2Cl)c1`, the inhibition is 42.1% (active).

Take `CNC(=O)c1cc(Oc2ccc(NC(=O)Nc3ccc(Cl)c(C(F)(F)F)c3)cc2)ccn1`: the inhibition is 63.7% (active).

A further assay addresses Steroidogenic factor 1 (Homo sapiens) (UniProt Q13285). Briefly: inverse agonism at SF1 nuclear receptor – cell-based, luminescence, high throughput, counter-screen for LRH-1 inverse agonist project (AID 651614).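 Also: cells cotransfected with StAR promoter reporter and SF1 expression vector; 0% = vehicle on cells with receptor and 100% = vehicle on cells lacking receptor.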 The settings on record: cell-based SF1 luciferase reporter, at 3.6 µM, hits give high values.
For the molecule `CN(C)c1ccc2nc3ccc(=[N+](C)C)cc-3sc2c1`, the inhibition was 66.7% (active).

For `COc1cccc(N2CCN(CC(=O)Nc3ccc(-n4cnnn4)cc3)CC2)c1`, the inhibition is 48.9% (active).

As to `COC(=O)c1ccc(OCC2c3cc(OC)c(OC)cc3CCN2C(=O)c2ccco2)cc1` (configuration not stated), the inhibition is 53% (active).

In the case of `Cn1cc(C(=O)c2ccc(Cl)cc2)cc1-c1nc2ccccc2n1C`, the inhibition was 49.8% (active).

For `Cc1cc(C)n2c(Nc3ccc4c(c3)OCCO4)c(-c3cc4ccccc4o3)nc2n1`, the inhibition was -6.96%.

As to `O=C(N/N=C/c1ccc([N+](=O)[O-])o1)c1ccc(O)cc1`, the inhibition was 69% (active).

Take `O=C(Nc1ccc(Br)cn1)C1CCN(S(=O)(=O)c2cccs2)CC1`: the inhibition is 50.2% (active).

For the molecule `CC(N)C(=O)NC(CO)C(O)C(N)C=O` (configuration not stated), the inhibition was 55.5% (active).

Turning to `C#CCN(C[C@@H]1[C@@H](OC(=O)Nc2cccs2)[C@@H](OC(=O)Nc2cccs2)Cn2c(=O)ccc(=O)n21)S(=O)(=O)c1ccc(C)cc1`, the inhibition is 54.8% (active).

Consider `COc1ccc(-c2nc3c([nH]2)c(=O)n(C)c(=O)n3C)c(OC)c1`, for which the inhibition was 12.7%.

Take `CC1=C(CO)C(=O)OC([C@@H](C)C2CC[C@H]3C4C[C@H]5O[C@]56[C@@H](O)C=CC(=O)[C@]6(C)C4CC[C@]23C)C1` (some centres not stated): the inhibition was 79.8% (active).

`COc1ccc(-c2cc(-c3nc4ccccn4c3NCc3ccccc3)ccc2OC)cc1`: the inhibition is 97.3% (active).

As for `CCc1cc(-c2nnn(CCC3COCCO3)c2CC)ccc1-c1cn(Cc2ccc3ccccc3c2)nn1` (configuration not stated), the inhibition is 42.3%.

Take `CC(=O)Nc1ccc(NC(=O)CSc2nnc(-c3ccco3)n2Cc2ccco2)cc1`: the inhibition is 59.9% (active).

`CCN(CC)CCC(=O)N1C/C(=C/c2ccccc2)C(=O)/C(=C\c2ccccc2)C1`: the inhibition is 86.8% (active).

For the molecule `COc1ccc(-c2noc(CCCC(=O)NC3CCCC3)n2)cc1`, the inhibition was 60.5% (active).

As for `CN(C)C(=O)c1cccc(COc2ccc(N3C(N)=NC(N)=NC3(C)C)cc2Cl)c1`, the inhibition is 39.9%.

With `CNC(=O)c1cc(Oc2ccc(NC(=O)Nc3ccc(Cl)c(C(F)(F)F)c3)cc2)ccn1`, the inhibition was 69% (active).
